Compound activity as filed in PubChem.
Measles CPE – compounds protecting cells from measles virus cytopathic effect, primary screen, measles RdRp inhibitor project, single point, MLSMR library, absorbance; Measles virus-infected cells, CPE protection; protection (pct of control), % at 4 µM; actives 1.5% (n = 140,000); in the data active means protection mostly above about 24%, no sharp cut-off; inactive means mostly below about 26%
MT1-MMP txn act – MT1-MMP promoter reporter activation – cell-based, luciferase luminescence, primary screen; HT1080 MT1-MMP promoter luciferase reporter, overnight; active compounds read high; AID 750, 2007; activation factor at 10 µM; actives 0.16% (n = 86,000);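 active means activation factor of at least 2 for MT1-MMP transcription at 10 µM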
PostGolgi ctrl – growth inhibition of yeast control strain, primary screen, counter-screen for post-Golgi transport modulator project | AID 738, 2007 | inhibition, % at 10 µM | actives 5% (n = 98,000) | efflux-deficient yeast background strain, growth absorbance A615, 16 h
PostGolgi yeast – phenotypic screen on post-Golgi transport, primary screen; post-Golgi transport phenotypic cell assay; inhibition, % at 10 µM; actives 0.9% (n = 98,000);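 further: yeast cells grown in 1536-well plates; yeast grown about 18 h at 30C before absorbance read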
The depositor's hits bear a star; · = not tested or not shown. Sampled rows, rich in hits. Any-hit rate of the full collection: about 5.3%. Unless noted, no stated cut-off is given here; in the data, active means inhibition above about 30%; inactive means the rest.

SMILES	Measles CPE	MT1-MMP txn act	PostGolgi ctrl	PostGolgi yeast
c1ccc(CN2CCN(c3nc(-c4ccccc4)nc(-n4ccnc4)n3)CC2)cc1	9	1.1	77*	48*
Cn1c(=O)c2c(ncn2Cc2ccccc2)n(C)c1=O	12	1	·	·
O=C1c2ccccc2C(=O)N1CSc1nnc2c3ccccc3n(CCc3ccccc3)c2n1	34	0.9	8	8
N#Cc1cc(N)ccc1Sc1ccc(Cl)cc1	8	·	53*	9
O=C1CC(c2ccc(Cl)c(Cl)c2)CC(O)=C1C=NCCN1CCNCC1 (configuration not stated)	5	1.1	37*	14
CC(=O)Nc1ccc(S(=O)(=O)N2CCN(c3cc(C)ccc3C)CC2)cc1	19	·	58*	6
Cc1ccc(S(=O)(=O)NCCNc2ccc([N+](=O)[O-])cc2C(F)(F)F)cc1	1	·	40*	-1
Cc1cccc(N2CCN(C(=O)CCCOc3ccccc3)CC2)c1C	13	1.2	33*	16
CCCCNC(=S)N/N=C/C1=CCC2CC1C2(C)C (configuration not stated)	10	·	·	·
Cc1cc(Nc2ccccc2)nc(-c2ccccc2O)n1	18	1.3	37*	17
COC(=O)c1ccc(CSc2ccc3nnc(-c4cccc(F)c4)n3n2)o1	13	1.1	41*	-5
O=C(OCC(=O)N1CCCc2ccccc21)c1cncc(Br)c1	13	·	·	·
CCOC(=O)COc1ccc(/C=C/[N+](=O)[O-])c(OCC(=O)OCC)c1	3	·	5	-5
Cc1cc(Nc2cccc(F)c2)nc(-c2ccccc2O)n1	19	1	15	6
CCC/C=C(\CCC)C(NC(=O)c1ccco1)c1ccc(C(=O)OC)cc1 (configuration not stated)	·	1	·	·
NNC(=O)[C@@H]1C[C@@H]1c1ccccc1	7	·	·	·
CCOC(=O)C1CCN(c2ncnc3c2oc2ccccc23)CC1	3	1	18	0
CCCC1=NN(c2ccc([N+](=O)[O-])cc2)C(=O)/C1=C\N(C)C	32*	·	·	·
Nc1c(NC2CCCCC2)c2ccccc2oc1=O	24	1	13	3
CCc1nnc(N2C(=O)c3cccc4cccc(c34)C2=O)s1	8	1.1	-4	4
Oc1ccc2ccccc2c1C=Nc1ccccc1-c1nc2ccccc2[nH]1	2	·	17	1
O=C(NCCc1ccccc1)C1CCC(Cn2c(=O)c3ccccc3n(Cc3cccc(F)c3)c2=O)CC1 (configuration not stated)	5	·	·	·
COC(=O)[C@@]1(Cc2ccccc2)[C@H]2c3cc(C(=O)N4CCCC4)n(Cc4ccccn4)c3C[C@H]2CN1C(=O)c1ccccc1	·	1.2	·	·
CC1(C)Cc2c(sc3nc(SCC(=O)NCc4ccco4)n(-c4ccccc4)c(=O)c23)CS1	11	1.2	1	-2
O=C(c1cccc([N+](=O)[O-])c1)N1CCCN(C(=O)c2cccc([N+](=O)[O-])c2)CC1	10	·	·	·
SMILES	Measles CPE	MT1-MMP txn act	PostGolgi ctrl	PostGolgi yeast
COc1ccc2cc3cc(C(=O)NCCCN4CCOCC4)oc3nc2c1	4	1.2	24	15
C=CCN1C(=O)/C(=C2/Sc3ccccc3N2C)SC1=Nc1c(C)n[nH]c1C	6	0.9	12	19
Cc1ccccc1NC(=S)NC(NC(=O)c1ccccc1C)C(Cl)(Cl)Cl (configuration not stated)	4	·	4	-1
COC(=O)C(C)N(C(=O)c1cccc2ccccc12)c1c(C)cccc1C (configuration not stated)	8	1.1	36*	10
COc1ccc(S(=O)(=O)N2CCCC2C(=O)Nc2ccc(C)cc2)cc1 (configuration not stated)	12	1.2	4	-6
Cn1c(-c2ccccc2)cnc1SCC(=O)N1CCCc2ccccc21	15	·	·	·
O=C(Nc1ccc2oc(=O)ccc2c1)c1ccco1	6	1.2	4	15
CCOC(=O)C(NC(=O)CC)(Nc1ccccc1OC)C(F)(F)F (configuration not stated)	37	1.1	2	1
CC(=O)c1ccc(NC(=O)CN2CCN(c3ncccn3)CC2)cc1	78*	·	5	-1
CCOC(=O)c1ccc(NC(=O)c2cn(-c3ccccc3)nc2-c2ccncc2)cc1	3	·	30*	90*
O=C(NNc1nc(-c2ccccc2)c2cc(Br)ccc2n1)c1ccc(S(=O)(=O)N2CCCCC2)cc1	47*	·	·	·
CCOC(=O)c1c(C)n(C)c2ccc(OC)c(NC(=O)CN3CCN(C(=O)c4ccco4)CC3)c12	26*	1.1	6	18
Cc1ccc(OC(C)C(=O)Nc2ccc(S(=O)(=O)Nc3cc(C)on3)cc2)cc1 (configuration not stated)	4	1.1	33*	2
COc1ccccc1NC(=O)CN1CCN(c2ccc(Cl)cc2)CC1	8	1.1	32*	1
Cc1ccc(NN2C(=O)C=C(c3ccc(Cl)cc3)C2=O)cc1	4	1.2	99*	106*
O=C(c1cc(-c2ccc(Cl)cc2)n(-c2ccc(Cl)cc2)n1)N1CCOCC1	5	·	38*	9
CCOc1ccccc1CNC(=O)c1cc2occc2n1C	12	1.1	11	-17
Cc1ccc(O)c(C(=O)CC(=O)c2cccc(F)c2)c1	15	1.2	34*	8
Cc1cc(C(=O)CN2C(=O)NC3(CCCc4sccc43)C2=O)c(C)n1-c1ccc(Cl)cc1 (configuration not stated)	39*	·	·	·
O=C1OCC2=C1C(c1ccc(F)cc1)Sc1ccccc1N2 (configuration not stated)	41	·	-7	94*
CC(=O)NCCn1c(SCc2ccc(C)cc2C)nc2ccccc2c1=O	13	1.1	33*	0
Cn1c(=O)c2c(nc(Br)n2CCCc2ccccc2)n(C)c1=O	3	1	2	-1
N=c1c2c(-c3ccccc3)c(-c3ccccc3)n(Cc3ccco3)c2ncn1CCN1CCOCC1	17	1.1	23	52*
O=[N+]([O-])/C=C/c1c(OCc2ccccc2)ccc2ccccc12	-1	1.1	99*	105*
Clc1ccc(-n2c(SC/C=C/c3ccccc3)nnc2-c2cccnc2)cc1	1	1.1	35*	-7
SMILES	Measles CPE	MT1-MMP txn act	PostGolgi ctrl	PostGolgi yeast
CC(C)N1C(=O)CCC1C(=O)NCCc1ccc(Cl)cc1 (configuration not stated)	30*	1.1	·	·
CC(=O)NCCn1c(SCc2ccccc2C)nc2ccccc2c1=O	6	1	8	-2
CCn1c(SCC(=O)Nc2nc3ccc(OC)cc3s2)nc2c1c(=O)n(C)c(=O)n2C	27*	1.1	17	3
O=C1CN(C(=O)CSc2nnc(-c3ccccc3)n2Cc2ccc3c(c2)OCO3)c2ccccc2N1	9	1	-2	38*
c1ccc(-c2nc(-n3ccnc3)nc(-n3ccnc3)n2)cc1	4	1.1	11	4
COCCSc1ccccc1C(=O)N1CCN(Cc2ccc3c(c2)OCO3)CC1	51*	·	7	-4
Clc1ccc(-c2cnc(Oc3ccccc3)nc2)cc1	6	·	-8	33*
CC(=O)Nc1cccc(N2C(=O)CCC2=O)c1	4	1.1	38*	-11
CC(=O)Nc1cccc(C(=O)OC(C(=O)c2ccc(C)c(C)c2)c2ccccc2)c1 (configuration not stated)	4	·	25	-2
CCn1c(COc2ccc(Cl)cc2)nnc1SCc1ccc(C#N)cc1	14	1.1	34*	-10
